Data reported in PubChem BioAssay (Tox21).
Where “and” joins values, the source holds several entries; their conditions need not be identical. Identical values can stand only once. Results filed as inconclusive are left out. Some compounds were tested as several samples or in several runs, with calls that do not always agree. Calls of active or inactive are those of the source. Unless noted, calls follow the shape of the dose curve; as a rule, active = well fitted curve in the direction sought with a large enough effect in the repeat runs; inconclusive = weak or mixed curves; inactive = no such curve, though single readings can be large; an effect the other way counts as inactive or inconclusive.

What was measured:
[1] = qHTS assay for small molecule agonists of the p53 signaling pathway (AID 651631; calls by dose curve; also: nearly all actives have a fitted effect of over 15% in size)
How it was run: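 HCT-116 cells carrying a beta-lactamase reporter under p53 response elements were dosed with compound for 16 h at 37 °C. LiveBLAzer B/G FRET substrate was then added for 2 h at room temperature, and fluorescence intensity was read to detect pathway agonism.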

[2] = qHTS assay for small molecules that induce genotoxicity in human embryonic kidney cells expressing luciferase-tagged ATAD5 (AID 651632); also: nearly all actives have a fitted effect of over 15% in size
How it was run: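 Luminescence read-out: after 16 hr compound exposure at 37C, ATAD5-luciferase HEK293T cells received Amplite, 30 min RT, then CCD imaging. A rise in signal marks genotoxic stress.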

[3] = qHTS assay for small molecule agonists of the p53 signaling pathway - cell viability (AID 651633; calls by dose curve;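 also: p53RE-bla HCT reporter cells with a stable beta-lactamase p53 reporter; series mostly up to about 83 µM; nearly all actives have a fitted effect of over 30% in size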)
How it was run: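 p53RE-bla cells, seeded at 4,000 per well and rested 5 h at 37 C/5% CO2, received compounds in DMSO for 16 h at 37 C. CellTiter-Glo was then added, and luminescence was read after 30 min at room temperature to gauge cytotoxicity.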

[4] = qHTS assay for small molecules that induce genotoxicity in human embryonic kidney cells expressing luciferase-tagged ATAD5 - cell viability (AID 651634; calls by dose curve; also: nearly all actives have a fitted effect of over 25% in size)
How it was run: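 HEK293T ATAD5-luc cells, 2,000/well; compound 15.5 hr, 37C/5% CO2; CellTiter-Fluor 30 min, 37C; fluorescence read.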

[5] = qHTS assay for small molecule disruptors of the mitochondrial membrane potential - cell viability (AID 720634; calls by dose curve; also: nearly all actives have a fitted effect of over 20% in size; also: potency is read from the fitted curve at half-maximal effect)
How it was run: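 Luminescence from CellTiter-Glo (ATP content) gave viability in HepG2 cells, read in the same wells as the MMP dye assay after 1 hr compound exposure at 37 C.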

[6] = qHTS assay for small molecule disruptors of the mitochondrial membrane potential (AID 720635); also: potency is read from the fitted curve at half-maximal effect
How it was run: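 HepG2 cells (2,000/well) attached overnight at 37C, then took compound for 1 hr at 37C, 5% CO2. Mito-MPS dye was added for 30 min; fluorescence was read at 490/535 nm (monomers) and 540/590 nm (aggregates).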

[7] = qHTS assay to test for compound auto fluorescence at 590 nm (red) in HepG2 cells (AID 720674)
How it was run: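 Compound auto-fluorescence is scored relative to Rose Bengal sodium, measured at 540/590 nm in live HepG2 cultures after 1 hr compound contact (37 C, 5% CO2).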

[8] = qHTS assay to test for compound auto fluorescence at 535 nm (green) in HepG2 cells (AID 720675)
[9] = qHTS assay to test for compound auto fluorescence at 460 nm (blue) in HEK293 cells (AID 720678)
How it was run: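 HEK293 cells (2,000/well, medium with 10% dialyzed FBS) attached 4-5 hr, then exposed to compound overnight at 37C, 5% CO2. Blue fluorescence read at 405/460 nm, with triamterene as reference fluorophore.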

[10] = qHTS assay to test for compound auto fluorescence at 590 nm (red) in HEK293 cells (AID 720679)
How it was run: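 HEK293 cells (2,000/well, 10% dialyzed FBS) attached 4-5 hr, then dosed with compound or DMSO and incubated overnight at 37C, 5% CO2. Red fluorescence read at 540/590 nm, Rose Bengal sodium as reference fluorophore.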

[11] = qHTS assay to test for compound auto fluorescence at 535 nm (green) in HEK293 cells (AID 720680)
[12] = qHTS assay to test for compound auto fluorescence at 535 nm (green) in HEK293 cell free culture (AID 720682)
How it was run: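 Green-label autofluorescence (485 nm excitation, 535 nm emission) measured on compound added to cell-free culture medium (DMEM, 10% FBS). Output is expressed relative to fluorescein.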

[13] = qHTS assay to test for compound auto fluorescence at 590 nm (red) in HepG2 cell free culture (AID 720684)
How it was run: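 Ex 540 / Em 590 nm read of compound in cell-free MEM (10% FBS). Rose Bengal sodium reference.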

[14] = qHTS assay to test for compound auto fluorescence at 460 nm (blue) in HepG2 cell free culture (AID 720685)
How it was run: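 Cell-free plates of MEM plus 10% FBS received 23 nL compound or DMSO vehicle; blue-channel (405/460 nm) intensity scored against triamterene as reference fluorophore.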

[15] = qHTS assay to test for compound auto fluorescence at 535 nm (green) in HepG2 cell free culture (AID 720686)
[16] = qHTS assay to test for compound auto fluorescence at 460 nm (blue) in HepG2 cells (AID 720687)
How it was run: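 Cells (2,000/well in MEM with 10% FBS) attached overnight at 37 C, then were exposed to compound or DMSO for 1 hr at 37 C, 5% CO2. Fluorescence read at Ex/Em 405/460 nm, expressed as triamterene-equivalent signal.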

[17] = target: Glucocorticoid receptor (Homo sapiens) (UniProt P04150); assay: qHTS assay to identify small molecule agonists of the glucocorticoid receptor (GR) signaling pathway (AID 720691; active = well fitted activation curve with a large enough effect in the signal ratio in the repeat runs, not every such curve was filed as active; the % refers to the signal ratio)
Chain of Glucocorticoid receptor (Homo sapiens) (P04150 whole entry, looked up): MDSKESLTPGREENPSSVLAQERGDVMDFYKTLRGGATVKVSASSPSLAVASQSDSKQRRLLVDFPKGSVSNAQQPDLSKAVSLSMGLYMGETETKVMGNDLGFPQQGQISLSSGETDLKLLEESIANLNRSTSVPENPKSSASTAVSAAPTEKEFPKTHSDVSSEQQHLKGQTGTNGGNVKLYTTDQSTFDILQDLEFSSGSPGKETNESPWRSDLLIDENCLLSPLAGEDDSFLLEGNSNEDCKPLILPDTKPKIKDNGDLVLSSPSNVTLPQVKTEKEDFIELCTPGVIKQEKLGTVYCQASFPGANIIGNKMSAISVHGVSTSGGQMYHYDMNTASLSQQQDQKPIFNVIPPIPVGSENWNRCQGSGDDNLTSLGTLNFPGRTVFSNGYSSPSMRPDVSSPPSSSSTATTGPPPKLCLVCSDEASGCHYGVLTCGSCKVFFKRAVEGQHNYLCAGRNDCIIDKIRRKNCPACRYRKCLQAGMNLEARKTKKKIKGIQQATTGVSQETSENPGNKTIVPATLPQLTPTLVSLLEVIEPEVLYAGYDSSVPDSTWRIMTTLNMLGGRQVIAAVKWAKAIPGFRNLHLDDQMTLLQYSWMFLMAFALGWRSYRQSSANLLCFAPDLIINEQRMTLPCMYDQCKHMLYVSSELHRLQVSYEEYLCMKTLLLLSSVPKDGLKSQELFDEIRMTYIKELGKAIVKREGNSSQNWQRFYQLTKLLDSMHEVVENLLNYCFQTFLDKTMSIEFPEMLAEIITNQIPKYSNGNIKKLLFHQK
How it was run: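 HeLa GR-bla reporter line; cells pre-incubated 4 h, compound in DMSO 18 h at 37 C; LiveBLAzer B/G FRET substrate 2 h RT; fluorescence intensity read-out.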

[18] = qHTS assay to test for compound auto fluorescence at 460 nm (blue) in HEK293 cell free culture (AID 720681)
How it was run: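 Test compounds were pinned into cell-free culture medium (DMEM with 10% FBS) and fluorescence was read directly at Ex/Em 405/460 nm. Signals were expressed as fluorescence equivalents of triamterene, with DMSO vehicle as control.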

[19] = qHTS assay to test for compound auto fluorescence at 590 nm (red) in HEK293 cell free culture (AID 720683)
How it was run: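 Tox21 10K library compounds were pinned into cell-free DMEM with 10% FBS and fluorescence was read at excitation 540 nm. Activity is expressed as Rose Bengal sodium equivalency.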

[20] = target: Glucocorticoid receptor (Homo sapiens) (UniProt P04150); assay: qHTS assay to identify small molecule antagonists of the glucocorticoid receptor (GR) signaling pathway (AID 720692; active = well fitted inhibition curve with a large enough effect in the signal ratio in the repeat runs, not every such curve was filed as active; the % refers to the signal ratio)
How it was run: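 Read-out: beta-lactamase FRET substrate fluorescence, 2 h at room temperature, in HeLa cells stably carrying a GRE-driven bla reporter. Compounds were co-incubated with 5 nM dexamethasone agonist (final) for 18 h at 37 C.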

Measured: Potency

C=CC(=O)OCCC(=O)O
inactive: [1] | [2] | [3] | [4] | [5] | [6] | [7] | [8] | [9] | [10] | [11] | [12] | [13] | [14] | [15] | [16] | [17]

O=C(O)c1ccccc1C(=O)O
inactive: [1] | [2] | [3] | [4] | [5] | [6] | [7] | [8] | [9] | [10] | [11] | [18] | [12] | [19] | [13] | [14] | [17] | [20]

OCc1cccc(Oc2ccccc2)c1
inactive: [1] | [2] | [3] | [4] | [5] | [7] | [8] | [9] | [10] | [11] | [12] | [19] | [13] | [16]
active: [6] 54.5 µM

COc1ccc(C)cc1N
inactive: [1] | [2] | [3] | [4] | [5] | [6] | [7] | [8] | [9] | [10] | [11] | [18] | [12] | [19] | [13] | [14] | [17] | [20]

c1ccc(Oc2ccccc2)cc1
inactive: [1] | [2] | [3] | [4] | [5] | [6] | [7] | [8] | [9] | [10] | [11] | [18] | [12] | [13] | [14] | [15] | [16] | [17] | [20]

Cc1ccc(C(C)C)c(O)c1
inactive: [1] | [2] | [3] | [4] | [7] | [8] | [9] | [10] | [11] | [18] | [19] | [13] | [15] | [16] | [17] | [20]
active: [6] 24.3 µM
inactive and 61.1 µM (active): [5]

NCCCCCCN
inactive: [1] | [2] | [3] | [4] | [5] | [6] | [7] | [8] | [9] | [10] | [11] | [12] | [13]

CN/C(=C\[N+](=O)[O-])NCCSCc1csc(CN(C)C)n1
inactive: [1] | [2] | [3] | [4] | [5] | [6] | [7] | [8] | [9] | [10] | [11] | [18] | [12] | [19] | [13] | [14] | [15] | [17] | [20]

C=CC[N+](C)(C)CC=C
inactive: [1] | [2] | [3] | [4] | [5] | [6] | [7] | [8] | [9] | [10] | [11] | [19] | [13] | [14] | [15] | [16] | [17] | [20]

COc1ccc(OC)cc1
inactive: [1] | [2] | [3] | [4] | [5] | [6] | [7] | [8] | [9] | [10] | [11] | [12] | [19] | [13] | [14] | [15] | [16] | [17] | [20]

CC(=O)CC(C)(C)O
inactive: [1] | [2] | [3] | [4] | [5] | [6] | [7] | [8] | [9] | [10] | [11] | [18] | [19] | [13] | [14] | [15] | [16] | [17] | [20]

CCCCCCCCCCN
inactive: [1] | [2] | [3] | [4] | [5] | [6] | [7] | [8] | [9] | [10] | [11] | [18] | [12] | [19] | [13] | [14] | [15] | [16] | [17] | [20]

CC(=O)Oc1ccc(C)cc1
inactive: [1] | [2] | [3] | [4] | [5] | [6] | [7] | [8] | [9] | [10] | [11] | [18] | [13] | [15] | [17] | [20]

CCOCCOCCOCCO
inactive: [1] | [2] | [3] | [4] | [5] | [6] | [7] | [8] | [9] | [10] | [11] | [18] | [19] | [13] | [14] | [16]

CCCCCCCCCCCCCCCC(=O)OC(C)C
inactive: [1] | [2] | [3] | [4] | [5] | [6] | [7] | [8] | [9] | [10] | [11] | [18] | [19] | [13] | [14] | [15]

CCNc1cccc(C)c1
inactive: [1] | [2] | [3] | [4] | [5] | [6] | [7] | [8] | [9] | [10] | [11] | [18] | [19] | [13] | [14] | [15] | [16]

CC(C)CC(=O)CC(C)CC(C)C (stereo unspecified)
inactive: [1] | [2] | [3] | [4] | [5] | [6] | [7] | [8] | [9] | [10] | [11] | [18] | [12] | [19] | [13] | [16] | [17] | [20]
